Drawing on PubChem BioAssay AID1626 (SRMLSC, 2009), this text covers inhibition for 97 molecules.

Screen size: about 220,000 compounds; about 2,000 (0.91%) were called active. Another 2% or so got no clear call; they are omitted. Not all results are given here. Results with a measured potency or affinity are listed apart. Unmarked numbers belong to inactive results. Rule as the data show it: inconclusive = inhibition above about 80% without an active follow-up result; inactive = below that; test concentration not stated here.

Broadly, the inhibition is the relative decrease from the control value, in per cent.

This experiment is described as follows: M. tuberculosis H37Rv growth inhibitors, H37Rv strain (AID 1626).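 Also: bacteria incubated seven days before Alamar blue readout; 0% = bacteria only wells and 100% = bacteria with antibiotic wells.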 As to conditions: hits give high values, concentration not given here.
As to `CN1CCN(S(=O)(=O)c2cccc(C(=O)Nc3nccs3)c2)CC1`, the inhibition was -4.26%.
As to `O=C1NC(=O)/C(=C/c2cccc(O)c2)N1`, the inhibition is 8.98%.
The result for `O=C(Cc1ccccc1)Nc1ccc(SC(F)F)cc1` reads 1.19%; that for `O=C(COC(=O)Cc1ccccc1F)Nc1ccc(SC(F)F)cc1`, 91.8%; that for `O=C(O)CC/C(=N/NC(=O)c1cccs1)c1ccccc1`, 7.05%.
Regarding `O=C(CCC1CCCCC1)NCCN1C2=NC[C@H](Cc3ccccc3)N2C[C@H]1Cc1ccc(O)cc1`, the inhibition was 9.81%.
The result for `O=C(CCC1CCCCC1)NCCN1C2=NC[C@@H](Cc3ccccc3)N2C[C@H]1Cc1ccc(O)cc1` reads 39.5%.
For `COc1ccc(C[C@H]2CN3C(=NC[C@H]3C)N2CCNC(=O)CCC2CCCCC2)cc1` the value was -3.43%.
As to `COc1ccc(C[C@H]2CN3C(=NC[C@@H]3C)N2CCNC(=O)CCC2CCCCC2)cc1`, the inhibition is -3.39%.
Regarding `NC(=O)c1nn(-c2ccccc2)nc1NC(=O)Cn1nnc(-c2ccccc2)n1`, the inhibition was 9.3%.
For `Cc1ccc(CS(=O)(=O)Cc2ccc(C(=O)NCc3cccs3)o2)cc1` the value was 3.64%; for `CC(C)c1cccc(C(C)C)c1OCCCCN1CCCC1`, 10.1%.
The result for `O=C(CCn1cccc1)N1CCc2ccccc21` reads 6.64%.
On to `CCOC(=O)c1ccccc1NC(=O)COC(=O)C1=COCCO1`, for which the inhibition is 71.3%.
For `Cc1ccc(NC(=O)COC(=O)C2=COCCO2)cc1` the value was 60.1%.
Consider `CC(C)c1ccc(NC(=O)COC(=O)C2=COCCO2)cc1`, for which the inhibition was 78.6%.
Take `CC(C)(C)c1ccc(NC(=O)COC(=O)C2=COCCO2)cc1`: the inhibition was 74%.
`NS(=O)(=O)c1ccc(NS(=O)(=O)c2ccc(NC(=S)Nc3ccccc3)cc2)cc1`: the inhibition is 7.44%.
Take `CC(=O)C1=C(C)NC(=O)CC1c1ccc(F)cc1` (configuration not stated): the inhibition was -1.68%.
For `COc1cc([N+](=O)[O-])ccc1NC(=O)/C=C\C(=O)O` the value was 2.65%; for `COc1ccc(CC(=O)Nc2ccccc2N2CCCCC2)cc1OC`, 6.94%; for `Cn1cnnc1-c1cccc(NC(=O)c2cc(F)c(F)cc2Cl)c1`, -5.29%.
For `O=C(NC1CCCC1)C(c1ccccc1)N(Cc1ccco1)C(=O)Cc1cccs1` (configuration not stated) the value was 2.16%; for `O=C(CCn1c(=O)[nH]c2ccccc2c1=O)Nc1ccccc1`, -7.56%; for `O=c1cc(C(F)F)oc2c1ccc1ccccc12`, 1.35%.
For the molecule `O=c1cc(C(F)(F)F)oc2c1ccc1ccccc12`, the inhibition is -2.31%.
For `COc1ccc(C(=O)C2CCCN(C(=O)c3cccnc3SC)C2)c(C)c1` (configuration not stated) the value was -5.65%; for `NS(=O)(=O)c1ccc(CCNCc2cccs2)cc1`, 1.78%; for `COc1ccc(NC(=O)c2ccco2)cc1N`, -14.7%.
On to `CCOC(=O)C1C(=O)CC(C)(O)C(C(=O)OCC)C1c1ccc(SC)cc1` (configuration not stated), for which the inhibition was 9.27%.
With `Cc1ccc(N2CSC3=C(C#N)C(c4cccs4)CC(=O)N3C2)cc1` (configuration not stated), the inhibition was 7.29%.
For `COc1ccc(OC)c(C2CC(=O)N3CN(c4ccccc4)CSC3=C2C#N)c1` (configuration not stated) the value was 0.68%.
The result for `COc1ccc(N2CSC3=C(C#N)C(c4cc(OC)c(OC)cc4OC)CC(=O)N3C2)c(OC)c1` (configuration not stated) reads 15%; that for `COc1ccc(N2CSC3=C(C#N)C(c4cc(OC)ccc4OC)CC(=O)N3C2)c(OC)c1` (configuration not stated), -0.31%.
For `COc1cccc(C2CC(=O)N3CN(c4cccc(Cl)c4C)CSC3=C2C#N)c1OC` (configuration not stated), the inhibition was -1.72%.
For `CCc1ccc(N2CSC3=C(C#N)C(c4cccs4)CC(=O)N3C2)cc1` (configuration not stated) the value was 22.1%; for `CC(=O)OC(C)CS(=O)(=O)c1ccccc1` (configuration not stated), -4.77%; for `CCN(c1cccc(C)c1)C(C(=O)Nc1ccc(OC)cc1)c1cc2c(cc1[N+](=O)[O-])OCO2` (configuration not stated), 1.06%.
The result for `Cc1ccc(C(=O)Nc2cccnc2)cc1[N+](=O)[O-]` reads -3.36%; that for `CCc1nc(SCc2cccnc2)[nH]c(=O)c1C`, -4.49%.
As to `COc1ccc(CN2C(=O)N(c3ccc(OC)cc3)C(=O)C2CC(=O)Nc2ccccc2)cc1` (configuration not stated), the inhibition was 6.5%.
For `CCCc1cc(=O)oc2c(CN3CCCC3)c(O)ccc12`, the inhibition was -6.61%.
The result for `CCCCN(C)C(=O)c1ccc(CS(=O)(=O)c2ccccc2C)o1` reads -5.74%; that for `COC(=O)CN1C(c2ccc(Cl)cc2)=Nc2ccc(Cl)cc2C1c1ccccc1` (configuration not stated), 79.4%; that for `COc1ccc(C2=Nc3ccc(C)cc3C(c3ccccc3)N2CC(=O)NN)cc1` (configuration not stated), -0.28%.
For `NNC(=O)CN1C(c2cccc(Cl)c2)=Nc2ccc(Br)cc2C1c1ccccc1` (configuration not stated) the value was -2.26%; for `COC(=O)CN1C(c2ccccc2)=Nc2ccc(Cl)cc2C1c1ccccc1` (configuration not stated), 0.35%; for `O=C1/C(=C/c2ccc(F)c(F)c2)CSc2sccc21`, 12.2%.
The result for `CCCCNS(=O)(=O)c1ccc2nc(-c3cccs3)cc(C(=O)NCC(OC)OC)c2c1` reads 3.68%; that for `COC(=O)c1ccc(Cl)c(NC(=O)NC23CC4CC(CC(C4)C2)C3)c1`, 2.38%; that for `CCOc1ccc(NC(=O)Nc2ccc(NC(C)=O)cc2)cc1`, -1.52%.
As to `COC(=O)c1cccc(NC(=O)Nc2ccc(Cl)c(Cl)c2)c1`, the inhibition is 51.3%.
The result for `COc1ccc(NC(=O)NC23CC4CC(CC(C4)C2)C3)cc1OC` reads 25.7%; that for `CCCc1cc(=O)oc2cc(C)cc(OCC(=O)O)c12`, -0.53%; that for `COC(CNC(=O)c1cc(-c2ccncc2)nc2ccc(S(=O)(=O)N3CCOCC3)cc12)OC`, -0.15%.
The result for `CN(C)CCc1nn[nH]n1` reads -3.39%; that for `COc1ccc(NC(=O)c2c(F)c(F)c(F)c(F)c2F)cc1Cl`, 0.77%; that for `COc1cc(NC(=O)c2ccc(F)cc2)c(OC)cc1Cl`, 6.81%.
For `COc1ccccc1N1CCN(Cc2nc(N)nc(Nc3ccccc3)n2)CC1` the value was -1.85%; for `COc1ccc(Nc2nc(N)nc(CN3CCN(c4ccc(F)cc4)CC3)n2)cc1`, 2.63%.
Regarding `COc1ccccc1N1CCN(Cc2nc(N)nc(Nc3ccc(C)cc3)n2)CC1`, the inhibition was 48.7%.
Take `COc1cccc(N2CCN(Cc3nc(N)nc(Nc4ccccc4)n3)CC2)c1`: the inhibition is 0.52%.
The result for `CCOC(=O)c1ccc(NC(=S)Nc2cccc(N)n2)cc1` reads 59.5%; that for `CCCNc1nc2c(c(=O)[nH]c(=O)n2C)n1Cc1cccc(Br)c1`, 1.4%; that for `CCOc1ccc(NC(=O)CN2C(=O)S/C(=C/c3cccn3C)C2=O)cc1`, 0.02%.
Consider `CCC(C)NC(=O)CCNS(=O)(=O)c1ccc(Br)cc1` (configuration not stated), for which the inhibition is -4.65%.
Consider `CCn1nccc1C(=O)Nc1nccs1`, for which the inhibition is -3.43%.
For `NS(=O)(=O)c1cccnc1Nc1cccc(C(F)(F)F)c1` the value was 3.67%.
The result for `Cc1ccc(Oc2nc(-c3cccnc3)nc3ccccc23)c([N+](=O)[O-])n1` reads 7.05%; that for `c1ccc(Oc2nc(-c3cccnc3)nc3ccccc23)cc1`, 8.16%.
For the molecule `CCCC(=O)Nc1cc(C(=O)O)ccc1Sc1ccc(C)cc1`, the inhibition is -4.31%.
The result for `COC(=O)CCC(=O)NC(=S)Nc1cc(Cl)ccc1Cl` reads -5.76%; that for `O=C(CSCc1ccccc1)Nc1ccc2c(c1)C(=O)NC2=O`, -3.24%.
The result for `N#C/C(=C\c1ccc([N+](=O)[O-])cc1)c1ccccn1` reads 7.55%.
The result for `NC(CO)(CO)COCc1ccccc1` reads 5.19%; that for `Cc1ccc(C(=O)/C=C\NCc2ccccc2)cc1`, 2.13%; that for `Cc1ccc(C(=O)/C=C/C(=O)O)cc1`, 1.06%.
`Cc1ccc(/C=C/C(=O)c2ccc(C)cc2)cc1`: the inhibition was 3.08%.
Turning to `Cc1ccc(/C=C/C(=O)c2ccccc2)cc1`, the inhibition is 10.3%.
The result for `O=C(O)/C=C/c1ccccc1[N+](=O)[O-]` reads -15.1%.
For `O=C(/C=C/c1ccccc1[N+](=O)[O-])c1ccc(F)cc1` the value was 49.5%; for `O=C(/C=C/c1ccc(-c2ccccc2)o1)c1ccccc1`, 12.6%.
For `Cc1ccc(C(=O)/C=C/c2ccc(-c3ccc(C)cc3)o2)cc1`, the inhibition was 88.2%.
As to `COc1ccc(-c2[nH]n(-c3ccc([N+](=O)[O-])cc3)c(=O)c2C=NCc2ccccc2)cc1`, the inhibition is -1.64%.
`C=CCC1(NC(C)c2ccccc2)CCCCC1` (configuration not stated): the inhibition is -4.87%.
For the molecule `O=C(Nc1ccc(-c2noc(COc3ccccc3Cl)n2)cc1)c1ccco1`, the inhibition was 0.69%.
On to `COc1cc(/C=C2/SC(=O)N(Cc3ccccc3Cl)C2=O)ccc1OCc1ccncc1`, for which the inhibition was 3.75%.
For the molecule `COCCNC(=O)C(c1ccncc1)N(C(=O)c1sc(C)nc1C)c1cccc(C)c1` (configuration not stated), the inhibition was -4.16%.
Regarding `Cc1ccc(NC(=O)c2cc3c(=O)oc4ccc(C)cc4c3s2)nc1`, the inhibition was -3.16%.
In the case of `Cc1ccc2c(c1)CC1(CN2C)C(=O)NC(=O)N(CCc2ccccc2)C1=O` (configuration not stated), the inhibition is -6.53%.
For `Cc1oc(CC(C)C)cc1C(=O)Nc1cccc2ccccc12` the value was -8.7%; for `Cn1c(=O)[nH]c(=O)c2c1nc(SCC(=O)Nc1ccccc1)n2Cc1ccccc1`, 4.62%; for `CCn1c(-c2cccnc2Cl)nc2cc(Cl)c(Cl)cc21`, 13.1%.
The result for `CCOCCCn1c(=S)[nH]c2cc(C(=O)N3CCN(C)CC3)ccc2c1=O` reads -9.01%.
`CCc1ccc(NC2CC(=O)N(CCc3ccc(OC)c(OC)c3)C2=O)cc1` (configuration not stated): the inhibition is 6.46%.
For `O=C(/C=C/Sc1ncn[nH]1)c1ccc(Cl)cc1` the value was 6.21%.
As to `O=C(/C=C/NNC(=O)c1ccc(Cl)cc1)c1ccccc1`, the inhibition was 2.77%.
